Source: PubChem
AmpC inh no det – inhibitors of E. coli AmpC beta-lactamase without detergent | AmpC nitrocefin hydrolysis, absorbance 480 nm, no detergent | AID 585 | hit rate 1.8% among 71,000 | Potency, µM (series often up to 28.7 µM), without a hit: at the highest dose activity change, negative = inhibition | P00811; note: % of control where 0% means no effect
Target sequence (P00811 whole entry, looked up): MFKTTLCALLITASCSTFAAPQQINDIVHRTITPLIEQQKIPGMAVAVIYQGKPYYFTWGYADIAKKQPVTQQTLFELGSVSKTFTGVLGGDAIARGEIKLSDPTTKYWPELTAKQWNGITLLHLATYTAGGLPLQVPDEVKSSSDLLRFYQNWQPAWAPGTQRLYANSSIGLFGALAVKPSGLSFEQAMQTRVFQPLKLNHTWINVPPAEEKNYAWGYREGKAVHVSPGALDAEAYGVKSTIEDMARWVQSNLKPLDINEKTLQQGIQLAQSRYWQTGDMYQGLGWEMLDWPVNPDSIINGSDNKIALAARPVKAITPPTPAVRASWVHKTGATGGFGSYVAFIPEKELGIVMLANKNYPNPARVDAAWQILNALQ
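AmpC in 20 mM phosphate buffer pH 7.0 was preincubated 15 min at room temperature with compounds. Nitrocefin (800 uM stock) was then added and hydrolysis followed at 480 nm every 20 s for 4 min.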
AmpC inh det – AmpC beta-lactamase inhibition, detergent assay; Potency, µM (titrated, usually from 28.7 µM), without a hit: at the highest dose activity change, negative = inhibition; P00811; hit rate 0.09% among 71,000; purified AmpC, nitrocefin hydrolysis with detergent; AID 584; active = well fitted curve in the direction sought with a large enough effect; inconclusive = small, poorly fitted or top-dose-only effect; note: % is set by controls: 0 for no effect and ±100 for the full control effect
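E. coli AmpC (5.3 nM) in 20 mM phosphate pH 7.0 with 0.01% Triton X-100, preincubated 15 min RT with compound; nitrocefin (2 uL of 800 uM stock) hydrolysis followed by 480 nm absorbance every 20 s over 4 min.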
Anthrax LT inh – inhibitors of anthrax lethal toxin internalization | Potency, µM (top dose mostly 40 µM), inactives show top-dose activity change, negative = inhibition, actives largely listed as inhibitors | hit rate 0.67% among 70,000 | AID 912 | Cells, anthrax lethal toxin internalization, FRET ratio (460/530); note: % is set by controls: 0 for no effect and ±100 for the full control effect; nearly all actives have a fitted effect of over 50% in size
SmPrx2 inh – Schistosoma mansoni Prx2 inhibition | S. mansoni Prx2 activity coupled to TGR/GSH (TGR is thioredoxin glutathione reductase), NADPH fluorescence loss, qHTS | Potency, µM | hit rate 0.07% among 65,000
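Purified S. mansoni TGR and Prx2 in pH 7.4 phosphate buffer with EDTA and Tween-20 were preincubated with compounds for 15 min. Further NADPH/GSH was added, then a 2.5 mM H2O2 aliquot initiated turnover, followed kinetically by NADPH fluorescence.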
The depositor's hits bear a star; ? = inconclusive; nt = no result shown; [ ] = another dose, or the depositor's remark. Sampled rows, rich in hits. Any-hit rate of the full collection: about 2.4%. Unless noted, calls come from the whole dose curve. Potency is the fitted concentration of half-maximal effect.

SMILES	AmpC inh no det	AmpC inh det	Anthrax LT inh	SmPrx2 inh
COC(=O)NC(c1ccco1)[C@@]1(C(=O)OC)CCCC1=O (some centres undefined)	nt	nt	-5%[8 µM]	nt
COc1ccc2[nH]cc(CCNC(=O)C3CCCNC3=O)c2c1 (centres undefined)	2.5µM*[single pt active]	10%	-2%	>57
O=C1c2ccccc2C(O)N1c1cccnc1 (centres undefined)	4µM*[single pt active]	14%	-7%	>57
Nc1ncnc2c1ncn2[C@@H]1O[C@@H](COP(=O)(O)CP(=O)(O)OP(=O)(O)O)[C@H](O)[C@@H]1O	0%	0%	5%	>57
OCCN(CO)CO	2%[5.75 µM]	-6%[5.75 µM]	-2%[8 µM]	>57
c1ccc([C@@H]2CN3CCSC3=N2)cc1	-7%[12.8 µM]	3%[12.8 µM]	?	>57
C=C1C(=O)O[C@H]2C[C@@]3(C)CCCC(=C)[C@@H]3C[C@H]12	35%	1%	?	>57
C[C@@]12CC[C@H]3[C@@H](CC=C4C[C@H](OS(=O)(=O)O)CC[C@]43C)[C@H]1CCC2=O	5%	-1%	?	>57
CCn1cc(C(=O)NCC2CCCO2)c(=O)c2cc(S(=O)(=O)N(C)C)ccc21 (centres undefined)	4µM*[single pt active]	13%	4%	>57
c1ccc(-c2ccc(-c3nc(-c4ccccn4)no3)cc2)cc1	44%	12%	3.2µM*	nt
CCN(CC)c1ncnc2c1ncn2[C@@H]1O[C@@H](COP(=O)(O)OP(=O)(O)C(Br)(Br)P(=O)(O)O)[C@H](O)[C@@H]1O	-3%	-3%	4%	>57
C=C1CC[C@H]2C(C)(C)[C@H](O)CC[C@]2(C)[C@@H]1COc1ccc2ccc(=O)oc2c1	56%	-3%	?	>57
CC(C)Oc1ccc(NC(N)=O)cc1	20%	-2%	?	>57
COc1cccc(Cn2c(=O)cnc3cnc(Oc4cccc(Cl)c4)nc32)c1	70%	1%	?	>57
COc1cccc(OC)c1C(=O)Nc1c(C)n(C)n(-c2ccccc2)c1=O	4%	1%	-10%	>57
COc1ccccc1N1CCN(C(=O)CCCC2=NS(=O)(=O)c3ccccc3N2)CC1	4µM*[single pt active]	12%	-10%	>57
Cc1cccc(C2CC(c3ccccc3)Nc3ncnn32)c1 (centres undefined)	4µM*[single pt active]	15%	-1%	>57
COc1ccc(-c2cc3ccccc3n2CC(O)CN2CCOCC2)cc1 (centres undefined)	144%	10%	-3%	>57
CCCN1CCN(CCCNC(=O)c2cc3c(=O)n(C)c4ccccc4c3n2C)CC1	4µM*[single pt active]	12%	13µM*	>57
CC1(C)Cn2c(nnc2-c2ccccc2)S1	-3%	-1%	-6%	>57
CCOC(=O)CNC(=O)C(Cc1ccccc1)NS(=O)(=O)c1ccc2c(c1)CCC(=O)N2 (centres undefined)	10%	13%	12%	>57
CCOC(=O)C(C)Sc1nnc(Cc2cc(=O)[nH]c(=O)[nH]2)n1-c1cccc(OC)c1 (centres undefined)	4µM*[single pt active]	10%	3%	>57
CNC(=O)[C@@H]1O[C@@H](n2cnc3c(N)ncnc32)[C@@H](O)[C@H]1O	7%	0%	5%	>57
COc1cc(OC)c(C2=NOC(C(=O)Nc3cc(C)nn3-c3ccccc3)C2)cc1Cl (centres undefined)	78%	0%	?	>57
CC[C@H]1CN2CCc3cc(OC)c(OC)cc3[C@H]2C[C@@H]1C[C@H]1NCCc2c1[nH]c1ccc(O)cc21	13%[5.75 µM]	-4%[5.75 µM]	?	>57
SMILES	AmpC inh no det	AmpC inh det	Anthrax LT inh	SmPrx2 inh
CN(C)C(=O)N1CCC(C(=O)NCc2ccccc2Cl)CC1	-14%	-3%	-7%	>57
CO/N=C(\C(=O)N[C@@H]1C(=O)N2C(C(=O)O)=C(COC(N)=O)CS[C@@H]12)c1ccco1	0.04µM*	0.079µM*	?	>57
C=CCN1CC[C@@]23CCCC[C@@H]2[C@@H]1Cc1ccc(O)cc13	-16%	-3%	?	>57
Cn1c(C(=O)Nc2ccc3c(c2)OCO3)cc2c(=O)n(C)c3ccccc3c21	4µM*[single pt active]	6%	?	>57
CC(C)C[C@H](N)c1nnc(S(=O)(=O)Cc2ccc(F)cc2)o1	2.5µM*	2.5µM*	?	>57
Cc1cc(C)c(/C=C2/C(=O)Nc3ccccc32)[nH]1	-2%	-4%	-15%	>57
O=C1c2ccccc2C(Nc2ccc(Cl)cn2)N1c1ccccn1 (centres undefined)	4µM*[single pt active]	15%	-22%	>57
CCC(C)NC(=O)CS(=O)Cc1nc(-c2ccccc2C)oc1C (centres undefined)	4µM*[single pt active]	11%	-11%	>57
O=C(CN1CCN(c2ccc(F)cc2)CC1)Nc1nnc(-c2ccccc2)s1	16µM*[single pt active]	0%	1%	>57
CC1=C(C(=O)N(C)C)C(c2ccc(Cl)c(Cl)c2)NC(=O)N1 (centres undefined)	8%	-5%	?	>57
Cc1cccc(N2CCN(C(=O)c3cc4c(C)nc5ccccc5c4o3)CC2)c1C	113%	4%	10µM*	>57
CCOC(=O)N1CCC(NC(=O)C2CCCN(S(=O)(=O)c3cccnc3)C2)CC1 (centres undefined)	4µM*[single pt active]	12%	-5%	>57
O=c1cc(-c2ccccc2)oc2cc(O)cc(O)c12	-12%[12.8 µM]	-1%[12.8 µM]	-5%[3.58 µM]	>57
Cn1c(NC(=O)c2cccc(Cn3cc(Cl)cn3)c2)nc2ccccc21	-4%	-2%	9%	>57
O=c1c(-c2cccs2)nc2cncnc2n1-c1ccccc1	-15%	1%	?	>57
Nc1nc(SCC(=O)c2ccc(Oc3ccccc3)cc2)n[nH]1	10µM*	21%	?	>57
CN(Cc1ccccc1)c1oc(-c2ccco2)nc1C#N	6%	-1%	10µM*	>57
CCn1cc(C(=O)NCCCOC)c(=O)c2cc(S(=O)(=O)N(C)C)ccc21	3.2µM*[single pt active]	13%	-1%	>57
CC1(C(=O)NC2CCCCCC2)CCC(=O)N1Cc1ccc2c(c1)OCO2 (centres undefined)	41%	3%	-2%	>57
c1ccc(/C(=N/Nc2nc3ccccc3s2)c2ccccn2)cc1	35%[5.75 µM]	-2%[5.75 µM]	-21%[8 µM]	>57
CCOC(=O)CNc1c(N2CCN(c3ccccn3)CC2)c(=O)c1=O	4µM*[single pt active]	10%	-5%	>57
O=Cc1ccc(C(=O)O)cc1	3%	6%	-6%	nt
CCn1cc(C(=O)NCCCN2CC(C)CC(C)C2)c(=O)c2cc(S(=O)(=O)N(C)C)ccc21 (centres undefined)	3.2µM*[single pt active]	13%	-19%	>57
Brc1ccc(-c2noc(CCc3ccccc3)n2)o1	4µM*[single pt active]	10%	?	>57
COc1cccc(C2=NOC(C(=O)Nc3cc(C)nn3-c3ccccc3)C2)c1OC (centres undefined)	4µM*[single pt active]	11%	?	>57
